Screening results: PubChem BioAssay, several laboratories
The list is not random: actives were taken first. Their share in the collection is about 2.7%.
IDE inh: human IDE inhibitors in live cells, primary screen, fluorescence polarization, HEK cells, FAbetaB substrate; inhibition, % at 5.59 µM; hit rate 0.41% among 320,000; Insulin-degrading enzyme (Homo sapiens), P14735; FAbetaB cleavage;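 active means percent inhibition above the average of all tested compounds plus 3 SD, set per screening campaign, cut at about 16% in these data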;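 further: IDE supplied by intact live HEK cells; FP after avidin binding of uncleaved biotin substrate so inhibition keeps polarization high; 0% = DMSO wells and 100% = 60 µM reference IDE inhibitor Ii1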
Target sequence (P14735 whole entry, looked up): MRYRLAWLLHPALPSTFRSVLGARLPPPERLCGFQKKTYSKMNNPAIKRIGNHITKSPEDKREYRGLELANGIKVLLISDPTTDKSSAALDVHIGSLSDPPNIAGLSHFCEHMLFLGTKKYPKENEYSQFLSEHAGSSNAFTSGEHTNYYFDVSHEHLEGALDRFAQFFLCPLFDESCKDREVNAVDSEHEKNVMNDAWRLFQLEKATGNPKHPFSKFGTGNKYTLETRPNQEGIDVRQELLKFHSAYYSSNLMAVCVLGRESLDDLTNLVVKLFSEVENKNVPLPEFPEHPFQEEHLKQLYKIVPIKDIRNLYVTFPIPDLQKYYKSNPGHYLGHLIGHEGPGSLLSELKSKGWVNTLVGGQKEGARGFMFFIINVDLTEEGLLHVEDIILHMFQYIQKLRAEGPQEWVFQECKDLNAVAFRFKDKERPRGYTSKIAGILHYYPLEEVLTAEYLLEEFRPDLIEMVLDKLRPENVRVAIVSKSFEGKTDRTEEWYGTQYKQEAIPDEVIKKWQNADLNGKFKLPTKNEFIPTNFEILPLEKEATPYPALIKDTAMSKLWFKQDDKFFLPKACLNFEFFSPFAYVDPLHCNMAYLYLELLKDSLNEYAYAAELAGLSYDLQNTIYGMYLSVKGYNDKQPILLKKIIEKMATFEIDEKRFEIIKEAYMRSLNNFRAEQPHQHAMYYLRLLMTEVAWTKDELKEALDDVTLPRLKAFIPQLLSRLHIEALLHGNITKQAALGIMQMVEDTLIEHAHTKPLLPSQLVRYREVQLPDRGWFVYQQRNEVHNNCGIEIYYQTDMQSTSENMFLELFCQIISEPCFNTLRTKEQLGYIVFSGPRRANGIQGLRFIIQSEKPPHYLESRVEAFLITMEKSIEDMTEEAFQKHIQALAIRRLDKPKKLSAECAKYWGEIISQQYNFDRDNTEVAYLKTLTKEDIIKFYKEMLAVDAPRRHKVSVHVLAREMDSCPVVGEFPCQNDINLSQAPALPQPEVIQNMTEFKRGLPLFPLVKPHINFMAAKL
TMEM16A act: TMEM16A chloride channel activators or potentiators, primary screen, cell-based, HTS. AID 623877, 2012. B-score at 10 µM. Anoctamin-1 (Mus musculus), Q8BHY3. HEK293 TMEM16A/YFP-H148Q/I152L, iodide quench fluorescence; hits give low values. hit rate 0.3% among 340,000;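 active means fluorescence-ratio B-score plate-corrected deviation score at least 3 library SD below zero, with starting fluorescence score within 5 deviations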;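 further: channel opened by trigger with iodide after compound preincubation; score built on the fluorescence ratio of max minus min over baseline; more negative score means more quench and so TMEM16A activation or potentiation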
CHT block: inhibitors of human choline transporter CHT; High affinity choline transporter 1 (Homo sapiens), Q9GZV3; CHT-expressing cells, membrane potential dye, choline response; hits give low values; B-score at 10 µM; hit rate 0.86% among 310,000;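 active means B-score over 3 SD under the library average, and starting fluorescence ratio not unusually high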;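 further: choline stimulus applied at its EC90 after an EC20 pre-addition; B-score computed on integrated fluorescence ratio after choline addition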
CHT PAM: CHT positive allosteric modulators, primary screen, cell-based, membrane potential dye, choline EC20; High affinity choline transporter 1 (Homo sapiens), Q9GZV3; CHT-expressing cells; hits give high values; LV-AA mutant CHT in HEK293 cells; B-score at 10 µM; hit rate 0.49% among 310,000; AID 488977, 2010;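 active means initial fluorescence not abnormally high and integrated response B-score, plate-corrected, over 3 SD above library mean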
TMEM16A inh: TMEM16A chloride channel inhibitors, primary screen, cell-based, HTS; AID 588511, 2011; HEK293 TMEM16A/YFP iodide influx fluorescence, ionomycin; hit rate 1.2% among 310,000; normalized B-score (activity score, 25-100; higher = stronger inhibition) at 10 µM; Anoctamin-1 (Mus musculus), Q8BHY3;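 active means ratio plate-corrected score three or more library SD toward inhibition, starting fluorescence score within five deviations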;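 further: score derived from kinetic fluorescence span divided by baseline fluorescence per well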
IDE act: human IDE activators in live cells, primary screen, fluorescence polarization, HEK cells, FAbeta-B substrate; hit rate 0.073% among 340,000; Insulin-degrading enzyme (Homo sapiens), P14735; FAbeta-B cleavage; 0% vehicle, 100% cell-free pure enzyme wells; activation, % at 5.96 µM; AID 493087, 2011;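 active means activation above the mean of all tested compounds plus 3 SD, set per screening campaign, cut at about 17% in these data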
Starred values were filed as active, the others as inactive; i = inactive; . = no result shown.

SMILES	IDE inh	TMEM16A act	CHT block	CHT PAM	TMEM16A inh	IDE act
COc1ccc(OC)c(C(=O)CN2CCN(S(=O)(=O)c3ccc(Br)cc3)CC2)c1	1	i	-6.5*	i	i	2
O=C(c1ccco1)N1CCN(C(=O)c2ccc(COc3ccc4c(c3)CCC4)o2)CC1	4	i	i	i	i	-7
CN(C(=O)CSc1nc(-c2cccs2)nc2ccccc12)C1CCS(=O)(=O)C1 (configuration not stated)	4	i	.	.	.	4
Cc1ccc(S(=O)(=O)N2CCC(=O)N(C(COCc3ccc(C(F)(F)F)cc3)C(C)C)CC2)cc1 (configuration not stated)	-1	i	i	i	i	2
CCc1cc(=O)oc2c3c(cc(OCC(=O)N[C@H](C(=O)O)[C@H](C)CC)c12)OC(C)(C)CC3	4	i	i	i	i	3
Cc1cc(C)n2nc(-c3ccc(F)cc3)nc2n1	2	i	i	i	i	7
COc1ccccc1C(=O)NC(CCSC)C(=O)OCC(=O)NC(=O)NCc1ccco1 (configuration not stated)	0	-24*	i	i	i	-3
Cc1ccc(SCc2c(C#N)c3ccccc3n2C)cc1	3	i	i	i	25*	-6
CCOC(=O)c1cccc(P(C)(C)=O)c1	-3	i	i	i	i	19*
CN(CC(=O)Nc1nc2ccccc2s1)S(=O)(=O)c1ccc(Br)cc1	7	i	i	i	25*	-4
COc1ccc(C(=O)c2cc([N+](=O)[O-])ccc2N2CCCC2)cc1	3	i	i	i	i	3
Cc1ccc(NS(=O)(=O)c2c(C)ccc3nsnc23)c([N+](=O)[O-])c1	0	i	i	i	i	-1
Cc1nc2ccccc2nc1N1CCC(C)CC1	3	i	i	i	i	2
CN(C)C(=O)c1cccc(-c2csc(N3CCC(C(N)=O)CC3)n2)c1	-3	.	.	.	.	.
Cc1cc2nc(NCCCO)n(CC(=O)c3cc(C(C)(C)C)c(O)c(C(C)(C)C)c3)c2cc1C	-6	i	i	i	100*	12
COCCCNC(=O)C[C@H]1C[C@H](C(=O)N(C(C)C)C(C)C)[C@@]2(C)c3[nH]c4ccc(Cl)cc4c3CCN2C1=O	.	.	.	.	.	2
Oc1ccc(Cl)cc1C=Nc1ccccc1Br	1	i	i	i	i	7
COC(=O)c1c(C)oc2ccc(N(C(=O)c3ccncc3)S(=O)(=O)c3ccc(C)cc3)cc12	-2	i	i	i	100*	-3
Cc1ccc(O)c(C2=NNC(O)(C(F)(F)F)C2)c1 (configuration not stated)	-4	i	i	i	25*	7
COCCCN1C(=O)c2ccc(C(=O)Nc3ccc(C)cc3C)cc2C1=O	-1	i	i	i	i	-3
Cc1cc(C)nc(Oc2ccc(Br)cc2)n1	4	i	i	i	i	6
Cc1ccc(CNC(=O)CCSCc2ccc(C)cc2)cc1	2	i	i	i	i	2
CSc1cccc(NS(=O)(=O)c2cn(C)cn2)c1	5	i	i	i	i	12
CC(=O)Oc1c(C)cc(Cl)cc1C(=O)Nc1ccc([N+](=O)[O-])cc1Cl	-2	i	i	i	100*	-2
CN=C(Nc1ccc2c(c1)OCO2)SC1CC(=O)N(c2ccccc2)C1=O (configuration not stated)	7	i	i	i	25*	4
SMILES	IDE inh	TMEM16A act	CHT block	CHT PAM	TMEM16A inh	IDE act
O=C(O)c1ccc(S(=O)(=O)Cc2ccccc2)cc1	3	i	i	i	i	3
CC1CC(=O)c2c(cc3c(-c4c(O)cc(O)c5c(O)c6c(cc45)OC(C)CC6=O)c(O)cc(O)c3c2O)O1 (configuration not stated)	-15	-20*	i	i	i	25*
CCCCC(CC)C(=O)Oc1ccc(O)c(C(C)(C)C)c1 (configuration not stated)	-8	i	i	i	25*	8
CCCCCCOC1(c2ccccc2)OC(=O)c2ccccc21 (configuration not stated)	3	i	i	i	25*	7
Cn1nc(N)c2c(-c3ccccc3)c(C#N)c(N)nc21	2	i	i	i	i	1
C=CC[C@@H](Cc1ccc(F)cc1)C(=O)OC[C@@H]1CCCN1C(=O)[C@@H](CC=C)CC(=O)N[C@H](CO)Cc1ccccc1	2	i	.	.	.	7
COc1ccc(CNCCC(c2ccc(F)cc2)c2ccc(OC(C)C)cc2)cc1OC (configuration not stated)	-1	i	i	i	i	6
COc1ccc(CCC(=O)OCC(=O)c2c(N)n(CC(C)C)c(=O)n(C)c2=O)cc1	-2	-5.4*	i	i	i	0
COc1ccc(C(=O)Nc2ccc(Cl)cc2F)cc1S(=O)(=O)N1CCCC1	-1	i	.	.	.	6
CC1Sc2ccc(S(=O)(=O)N3CCC(C(=O)Nc4cccc(Cl)c4)CC3)cc2NC1=O (configuration not stated)	7	i	i	i	25*	-4
Cc1ccc(S(=O)(=O)N2[C@@H](c3ccccc3F)C(C(=O)O)=CC[C@H]2c2ccc(Cl)c(Cl)c2)cc1	3	i	i	i	100*	-6
CSc1ncccc1C(=O)OCC(=O)Nc1cccc(S(=O)(=O)N2CCOCC2)c1	6	i	.	.	.	8
CCOC(=O)C1CCN(S(=O)(=O)c2ccc3c(c2)CC(C)N3C(=O)C2CCC2)CC1 (configuration not stated)	1	i	i	i	25*	5
CCCCN(CCCNC(=O)c1c(C)cc(=O)oc1C)c1ccccc1	4	i	i	i	i	-6
CCOC(=O)c1sc(=S)n(-c2ccccc2)c1N	-5	i	i	i	i	3
CCCc1[nH]n(-c2ccc([N+](=O)[O-])cc2)c(=O)c1C=NCCN1CCNCC1	1	.	i	6.8*	i	.
Cc1cc(C)cc(COc2ccc3c(C)c(CC(=O)O)c(=O)oc3c2C)c1	-3	i	i	i	i	3
CC(C)(C)NC(=O)N1CCC(CO)(Cc2ccccc2Cl)CC1	4	-6.9*	i	i	i	3
CC(C)(C)N(NC(=O)Nc1ccc(Cl)cc1)C(=O)c1ccccc1	6	i	i	i	i	5
C#CCOCCOCCOCCNc1nc(N2CCN(C(=O)CCCCCCCCCCNC(=O)Cn3cc(CCCCCN)nn3)CC2)nc(N2CCN(C(=O)CCCCCCCCCCNC(=O)Cn3cc(C[C@@H](C)O)nn3)CC2)n1	2	i	i	i	i	22*
Cn1cncc1C#Cc1ccc2cc(C(C)(C)O)oc(=O)c2c1	2	-11*	.	.	.	-4
O=[N+]([O-])c1ccc(NC(=S)NCCc2ccc(Cl)cc2)cc1	-3	i	i	i	100*	-1
Cc1cccc2nc(-c3ccco3)c(Nc3ccc4c(c3)OCO4)n12	5	i	i	i	i	5
